Bioassay records from PubChem BioAssay.
CYP2C9 act: human CYP2C9 activators, primary screen, biochemical, luminescence | Cytochrome P450 2C9 (Homo sapiens), P11712 | recombinant CYP2C9, luciferin-H conversion; active compounds read high; factor 1 = untreated enzyme, 0 = blocked | activation factor at 5 µM | 96,000 compounds, 1.4% hits;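 active = activation factor of 2 or more for CYP2C9 at a 5 µM dose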
Target sequence (P11712 whole entry, looked up): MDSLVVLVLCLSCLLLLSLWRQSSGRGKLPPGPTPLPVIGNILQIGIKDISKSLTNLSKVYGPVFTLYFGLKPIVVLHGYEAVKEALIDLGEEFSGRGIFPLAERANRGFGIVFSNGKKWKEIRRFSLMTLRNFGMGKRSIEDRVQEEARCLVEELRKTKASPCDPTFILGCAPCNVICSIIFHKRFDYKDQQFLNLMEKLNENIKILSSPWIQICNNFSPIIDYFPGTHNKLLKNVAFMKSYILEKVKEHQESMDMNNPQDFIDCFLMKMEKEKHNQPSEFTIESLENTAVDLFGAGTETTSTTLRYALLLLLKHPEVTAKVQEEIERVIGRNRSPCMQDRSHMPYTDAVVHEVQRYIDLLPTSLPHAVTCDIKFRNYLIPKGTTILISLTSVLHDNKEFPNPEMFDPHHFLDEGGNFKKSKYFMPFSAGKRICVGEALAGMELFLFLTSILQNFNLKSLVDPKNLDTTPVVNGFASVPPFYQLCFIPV
CYP2C19 inhib: blockers of cytochrome P450 2C19 activity – biochemical, luminescence, ADME assay, primary screen; P33261; AID 778, 2007; 96,000 compounds, 21% hits; CYP2C19 Supersomes, luciferin-H EGE luminescence, 30 min; inhibition, % at 5 µM;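 active = CYP2C19 inhibition above a set limit at 5 µM in the primary screen, cut at about 50% in these data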
MRP reversal: reversal of MRP1-mediated doxorubicin resistance, primary screen, H69AR cells, doxorubicin co-treatment. H69AR cells + 2 uM doxorubicin, CellTiter-Glo, 72 h. differential viability (reversal), % at 10 µM. 85,000 compounds, 0.04% hits. AID 602, 2007;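 active = viability drop by adding the cancer drug above about 55%, with treated viability meeting a 40% cutoff, limit read from the data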;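 note: larger differential means the compound sensitizes cells more to doxorubicin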
CYP2C19 act: human CYP2C19 activators, primary screen, biochemical, luminescence; Cytochrome P450 2C19 (Homo sapiens), P33261; recombinant CYP2C19, luciferin-H EGE luminescence; active compounds read high; 0 = fully inhibited enzyme, 1 = untreated enzyme; activation factor at 5 µM; 96,000 tested, under 10 active; AID 1025, 2008;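 active = activation factor of at least 2 at 5 µM in the primary screen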
CYP2C9 inh: blockers of cytochrome P450 2C9 activity – biochemical, luminescence, ADME assay, primary screen | AID 777, 2007 | 96,000 compounds, 20% hits | CYP2C9 Supersomes, luciferin-H conversion | P11712 | inhibition, % at 5 µM;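 active = blocking of liver enzyme CYP2C9 beyond about 50% at 5 µM, limit read from the data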
MRP-1 activ: H69AR viability gain despite doxorubicin, primary screen, MRP-1 activator project, H69AR cells, CellTiter-Glo; viability rescue; 140,000 compounds, 0.61% hits; viability increase, % at 10 µM;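 active = viability gain under doxorubicin at or above a set limit, the compound median plus 3 SD, cut at about 4.7% in these data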;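 note: MRP-1 overexpressing cells given doxorubicin 25 µM after compound pretreatment; 18-22 h compound pretreatment then 72 h with doxorubicin before readout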
Numbers stand for hits; – = inactive; · = no result given. A selection: hits, their analogues and other compounds. The true share with any hit is near 21%.

SMILES	CYP2C9 act	CYP2C19 inhib	MRP reversal	CYP2C19 act	CYP2C9 inh	MRP-1 activ
C=CCNC(=O)CN(c1ccc(F)c(Cl)c1)S(C)(=O)=O	–	57	–	–	–	–
COc1ccc(-c2ccc(C#N)c(SCC(=O)NCCc3ccccc3)n2)cc1OC	·	·	·	·	·	–
CC(C(=O)Nc1ccccc1Sc1ccccc1)N(c1ccccc1)S(C)(=O)=O (stereo unspecified)	–	–	·	–	54	–
CCCn1c2ccccc2c2nnc(SCC(=O)Nc3cc(C)on3)nc21	–	–	–	–	–	–
Cc1ccc(NC(=O)CSCc2ccc(F)cc2)cc1	·	·	·	·	·	–
COc1ccc(CN2C(=O)C(O)(CC(=O)c3c(C)n[nH]c3C)c3ccccc32)cc1OC (stereo unspecified)	–	–	–	–	–	–
CC(=O)c1c(COC(=O)c2ccccc2)nc2ccccc2[n+]1[O-]	–	73.4	–	–	–	–
CN1CCN(CC(=O)N(C)c2nc(-c3ccccc3)cs2)CC1	–	–	–	–	–	–
CCCCNC(=O)c1cc2nc3c(c(C(F)(F)F)n2n1)CCc1ccccc1-3	–	–	·	–	–	–
Cc1ccccc1N1CCN(C(=S)c2ccc([N+](=O)[O-])cc2)CC1	·	·	·	·	·	–
CC1(O)c2ccccc2C(=O)N1CCc1ccccc1F (stereo unspecified)	–	96	–	–	–	–
S=C(c1ccc(-c2ccccc2Cl)o1)N1CCCCC1	·	·	·	·	·	5.3
CCOc1ccccc1N(CC(=O)Nc1ccc(C)cc1)S(C)(=O)=O	–	71	–	–	–	–
C=CCn1c(SC(C)C(=O)NCc2ccc3c(c2)OCO3)nc2scc(-c3ccccc3)c2c1=O (stereo unspecified)	–	76	–	–	80	–
COc1cc(SC)ccc1C(=O)NCc1ccccc1	·	·	·	·	·	–
CC(C)(C)Cc1cc(N)on1	·	·	·	·	·	–
CNC(=O)c1sc(N2N=C3/C(=C/c4ccccc4)CCCC3C2c2ccccc2)nc1C (stereo unspecified)	–	–	·	–	–	–
Cc1ccc(SC(C)c2nc(-c3cccnc3)no2)cc1 (stereo unspecified)	–	67	–	–	82	–
CC1=C(C(=O)OC(C)C)C(c2ccc(Br)s2)NC(=O)N1C (stereo unspecified)	–	99	–	–	88	–
CCCc1cc(=O)[nH]c(SCc2cccnc2)n1	·	·	–	·	·	–
CC1Cc2nc(SCC(=O)N3CCc4ccccc43)n(C)c(=O)c2S1 (stereo unspecified)	–	–	–	–	93	–
Nc1cc(N2CCCCC2)c(Cl)cc1[N+](=O)[O-]	–	79.5	·	–	52.8	–
CC1(C)CC(=O)c2cn3nc(C(F)(F)F)nc3nc2C1	–	56	–	–	–	–
NC(N)=NNC(=O)c1ccccc1Cl	·	·	·	·	·	–
O=C(CSc1ccsc1[N+](=O)[O-])N1CCN(c2ccc(Cl)cc2)CC1	·	·	·	·	·	–
SMILES	CYP2C9 act	CYP2C19 inhib	MRP reversal	CYP2C19 act	CYP2C9 inh	MRP-1 activ
CC(NC(=O)CN1CCN(c2ncccn2)CC1)c1ccc(F)cc1 (stereo unspecified)	–	–	–	–	92.5	–
O=C(COc1ccc(C(=O)c2ccccc2)cc1)NCC1CCCCC1	·	·	·	·	·	–
Cc1nn(-c2ccccc2)c2sc(C(=O)N(CC(=O)NC(C)(C)C)Cc3ccco3)cc12	–	–	–	–	56.0	–
CCOC(=O)N1CCN(C(=O)CSc2nnc(Cc3ccccc3)o2)CC1	–	–	–	–	–	–
CCOC(=O)Nc1nc2ccccc2s1	–	–	–	–	–	–
N#CC(C#N)=C1NC2(CCCC2)Cc2ccccc21	·	·	·	·	·	–
CN(C)c1ccc(-c2ccccc2)nn1	–	58	–	–	–	–
Cc1c(C(=O)NC(C(C)C)C(C)C)cccc1[N+](=O)[O-]	·	·	·	·	·	–
COc1ccc(OC)c(CCNC(=O)CS(=O)(=O)Cc2nc(-c3ccccc3C)oc2C)c1	–	65.7	–	–	–	–
COc1cccc(NS(=O)(=O)c2ccc3[nH]cc(C(=O)NCCC(C)C)c(=O)c3c2)c1	–	–	–	–	70	–
Cc1cc(C)n(-c2nc(SCC(=O)NCC3CCCO3)c3c4c(sc3n2)CCCC4)n1 (stereo unspecified)	–	63	–	–	85	·
CCOC(=O)CSc1cc(C)nc(NC(C)=O)n1	–	–	–	–	–	–
CCC(C)(C)n1nnnc1C(c1ccc(C)cc1)N1CCN(Cc2cccnc2)CC1 (stereo unspecified)	–	–	–	–	–	–
O=S(=O)(N/N=C/c1c(F)cccc1Cl)c1ccccc1	–	66.0	·	–	–	–
Cc1ccc(CSC2=Nc3ccccc3C3=NC(CC(=O)NCc4ccco4)C(=O)N23)cc1 (stereo unspecified)	–	–	–	–	78.9	–
CCOC(=O)C1CCN(C(=O)COc2cc(C)c(Br)cc2C)CC1	–	91.4	–	–	–	–
CC(=O)N(Cc1cc2ccc(C)c(C)c2n2nnnc12)C1CCCC1	–	–	–	–	–	·
CC1CN=C(N(Cc2ccccc2)C(=O)Nc2ccccc2)S1 (stereo unspecified)	–	–	–	–	–	–
Cc1cccc2cc(CN(Cc3nnnn3C3CCCCC3)C3CCCC3)c3nnnn3c12	·	·	–	·	·	–
Cc1noc(C)c1CSCC(=O)OCc1nc2ccccc2c(=O)n1CC#N	–	–	–	–	65.0	–
COc1cccc(C2CC(c3cccs3)=NN2C(=O)CSc2nc3ccccc3o2)c1OC (stereo unspecified)	·	·	·	·	·	–
CCCS(=O)(=O)N1CCN(C(=O)COc2ccc(-c3ccccc3)cc2)CC1	·	·	–	·	·	–
O=C1CCC/C(=N/NC(=O)C2CCN(S(=O)(=O)c3cccs3)CC2)C1	·	·	·	·	·	–
NS(=O)(=O)c1ccc(CCNC(=O)COC(=O)C2CCCN2C(=O)c2cccs2)cc1 (stereo unspecified)	–	75	–	–	–	–
O=C(CSc1nnc(CNc2cccc(Cl)c2)o1)OC1CCCCC1	–	–	–	–	–	–
O=c1ccc(Cl)cn1Cc1ccccc1F	·	·	–	·	·	–
COc1ccc(S(=O)(=O)NCCSCc2cccc(C)c2)cc1Br	2.1	–	·	–	–	–
